Source: PubChem BioAssay (National Center for Advancing Translational Sciences (NCATS))
TbPYK inhibitor: inhibitors of Trypanosoma brucei pyruvate kinase. TbPYK enzyme, Kinase-Glo Plus ATP luminescence, 45 min. Potency, µM (series often up to 76.8 µM), for the others: at the highest dose activity, negative = inhibition, actives largely listed as inhibitors. 0.12% of 410,000 active; note: potency is the fitted concentration of half-maximal effect; nearly all actives have a fitted effect of over 50% in size
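Enzyme and substrate buffer are dispensed first and compound is pin-transferred. ADP at 130 uM final then starts the reaction, which runs 45 min at room temperature. Detection reagent is added for 10 min before luminescence is imaged.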
Vaccinia Venus: inhibitors of vaccinia virus (Venus reporter) | Vaccinia virus Venus reporter expression, fluorescence | Potency, µM (series often up to 36.5 µM), for the others: at the highest dose activity change, negative = inhibition, most hits filed as inhibitors | 0.46% of 330,000 active | AID 720580; calls by dose curve; tested in A549 cells; note: potency is the fitted concentration of half-maximal effect; nearly all actives have a fitted effect of over 30% in size
HCMV inh: inhibitors of human cytomegalovirus. 4.5% of 410,000 active. AID 1259415. HFF cells, HCMV-luciferase reporter, 72 h; stronger effect = lower value. activity change, negative = inhibition, % at 57.5 µM; in the data active = activity change below about -60%; inconclusive = no clear call, values can overlap the other calls; inactive = above about -39%
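Two compound doses tested in HFFs infected with HCMV-luciferase, MOI 1 PFU/cell, 72 h at 37C. Lysate luminescence read with OneGlo; data normalized against buffer-only and 10uM Salinomycin inhibitor controls.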
Vaccinia mCherry: inhibitors of vaccinia virus infection (mCherry reporter signal); 0.63% of 310,000 active; Potency, µM (titrated, usually from 36.5 µM), without a hit: top-dose activity change, negative = inhibition, usual class: inhibitors; Vaccinia virus mCherry reporter infection, fluorescence; AID 720579; calls by dose curve; tested in A549 cells; note: potency is the fitted concentration of half-maximal effect; nearly all actives have a fitted effect of over 35% in size
LmPK inh: LmPK (Leishmania mexicana) enzyme inhibition; Q27686; purified LmPK, Kinase-Glo ATP luminescence, 1 h; Potency, µM (doses to about 57.5 µM), for the others: at the highest dose activity change, negative = inhibition, hits mostly inhibitors; 0.37% of 290,000 active; AID 1721; note: potency is the fitted concentration of half-maximal effect
Target sequence (Q27686 whole entry, looked up): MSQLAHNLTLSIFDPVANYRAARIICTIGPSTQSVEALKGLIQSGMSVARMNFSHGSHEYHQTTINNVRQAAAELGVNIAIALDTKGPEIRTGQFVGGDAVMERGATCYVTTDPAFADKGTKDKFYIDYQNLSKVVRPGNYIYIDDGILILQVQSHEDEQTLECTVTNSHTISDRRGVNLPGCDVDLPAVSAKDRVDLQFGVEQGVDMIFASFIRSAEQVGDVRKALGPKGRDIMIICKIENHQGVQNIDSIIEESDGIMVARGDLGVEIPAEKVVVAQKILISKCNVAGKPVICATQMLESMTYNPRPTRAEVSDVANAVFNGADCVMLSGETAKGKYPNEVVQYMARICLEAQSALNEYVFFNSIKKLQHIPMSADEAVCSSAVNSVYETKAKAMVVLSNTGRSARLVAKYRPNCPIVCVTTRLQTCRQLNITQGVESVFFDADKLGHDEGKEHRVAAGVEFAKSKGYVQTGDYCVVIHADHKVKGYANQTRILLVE
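Kinase-Glo luminescence read after 1 h RT reaction of 0.1 nM LmPK with 0.5 mM PEP and 0.1 mM ADP. Activity scaled between uninhibited and enzyme-free controls.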
* marks the source's active call; other numbers are inactive results; i = inactive; ? = inconclusive; · = no result given; [ ] = dose if it differs, or a comment. An excerpt weighted towards active compounds, which were near 5% of everything screened. Unless noted, calls come from the whole dose curve; as a rule, active = well fitted curve in the direction sought with a large enough effect; inconclusive = small, poorly fitted or top-dose-only effect, or another doubt; inactive = no such curve, though single readings can be large; an effect the other way counts as inactive or inconclusive. % is set by controls: 0 for no effect and ±100 for the full control effect.

SMILES	TbPYK inhibitor	Vaccinia Venus	HCMV inh	Vaccinia mCherry	LmPK inh
CCOc1ccc(-n2c(-c3ccccc3)c[n+]3c2CCC3)cc1	5%	2%	-39	-9%	0%
C(=N\Nc1nc2ccccc2[nH]1)/c1ccc2c(c1)OCCO2	-1%	·	-1	·	-1%
COC(/C(C)=C/C=C/C(C)=C/c1coc(C)n1)C(C)C1CC(O)C2(C)OC2C=CC(C)C2CC(CC(=O)O2)CC2OC2C(=O)O1 (stereo not given)	-12%	?	-80*	?	·
C/C=C(/C)C(=O)OC1CC(C)(C)C[C@H]2C3=CC[C@@H]4[C@@]5(C)CCC(O[C@@H]6O[C@@H](C(=O)O)[C@@H](O)C(O[C@@H]7OC[C@H](O)[C@@H](O)[C@@H]7O[C@@H]7OC(CO)C(O)[C@@H](O)[C@@H]7O)C6O[C@@H]6OC(CO)C(O)C(O)C6O)[C@@](C)(CO)[C@@H]5CC[C@]4(C)[C@]3(C)CC(O)[C@@]12CO (stereo not given in full)	2%	13µM*	·	?	·
Cn1c(COc2ccccc2)nnc1SCCSc1nnc(COc2ccccc2)n1C	-6%	0%	-65*	-1%	2%
Cc1ccc(/C=c2\sc3n(c2=O)CN(c2ccc(Br)cc2)CN=3)o1	-11%	-17%	31	-25%	-3%
C(=N\n1cnnc1)/c1ccc2c(c1)OCCO2	-6%	·	2	·	-12%
O=C(CCCN1C(=O)/C(=C/c2ccccc2Cl)SC1=S)NNC(=O)c1ccccc1Cl	4%	?	-88*	11µM*	-6%
Cc1nc(N2CCCCC2C)c2c(C)c(C(=O)Nc3cccc(C(F)(F)F)c3)sc2n1 (stereo not given)	2%	2%	-29	i	-2%
CCOC(=O)Nc1nnc(-c2ccc(OC)cc2)s1	-8%	-14%	25	i	0%
COc1ccc(NC(=O)c2ccccc2-c2ccc(C(F)(F)F)cc2)cc1S(=O)(=O)N1CCOCC1	-2%	?	-67*	?	3%
CCOc1ccc(C2C(C(=O)OC)=C(C)NC3=C2C(=O)c2ccccc23)cc1OC (stereo not given)	-8%	0%	-16	2%	·
O=C([O-])c1cc(-c2ccccc2)cc(-c2ccccc2)[n+]1CCc1ccc(Cl)cc1	4%	?	-80*	-23%	·
O=C(CCCN1C(=O)/C(=C/c2cccs2)SC1=S)NNC(=O)c1ccccc1O	-6%	-13%	?	i	0%
COc1cc(CCC(=O)Nc2ccc(C)c(S(=O)(=O)N(C)C)c2)cc(OC)c1OC	2%	-24%	-4	-17%	4%
Cc1cc(C)nc(NC(=O)c2ccc([N+](=O)[O-])o2)n1	-2%	-4%	-35	-21%	-1%
COc1cccc(NC(=O)C2CCN(c3nn4cc(-c5ccc(F)cc5)nc4s3)CC2)c1	-3%[15.4 µM]	-15%	0	i	·
Cc1nc(N2CCCCC2)c2c(C)c(C(=O)Nc3cccc(C(F)(F)F)c3)sc2n1	4%	·	-60*	·	-8%
CCCCOc1ccc(C2=NC(c3cccs3)=Nc3ccc(CC)cc3N2)cc1	0%	-4%	58	-2%	·
COc1cccc(/C=N/Nc2nnc(C)n2N)c1O	-3%	?	9	7.1µM*	4%
Cc1c(C(C)CCCO)oc(=O)c2c1Oc1c(C)c(C(C)C[C@H](C)O)oc(=O)c1C2 (stereo not given in full)	4%	-20%	-1	i	·
Cc1ccnc2nc(C(=O)Nc3cc(Cl)ccc3N3CCOCC3)nn12	-2%	-16%	-11	·	3%
COc1ccc(-c2coc3c(C(=O)NCC4CCOCC4)cccc23)c(C)c1	3%	?	-61*	i	·
CCc1ccccc1NC(=O)C(CC)Sc1ncnc2c1sc1ccccc12 (stereo not given)	5%	-7%	1	17%	·
COc1cc(OC)cc(C(=O)Nc2nc(-c3nnn(-c4ccc(F)c(Cl)c4)c3C)ns2)c1	-2%	?	-94*	-25%	·
SMILES	TbPYK inhibitor	Vaccinia Venus	HCMV inh	Vaccinia mCherry	LmPK inh
O=C(Nc1nc2cc3c(cc2s1)OCCO3)c1ccc([N+](=O)[O-])o1	4%	-30%	-4	?	-2%
COc1cc(C(=O)NC2CCN(C)CC2)ccc1Nc1ncc2c(n1)N(C1CCCCC1)CCC(=O)N2C	-2%	?	?	?	·
CC(/C=C/c1ccccc1)=N\Nc1ccccc1[N+](=O)[O-]	-10%	-9%	-73*	-5%	-3%
CNc1ncc(-c2nnnn2-c2ccccc2)c(-c2ccccc2)n1	-2%	·	-18	·	0%
COC(=O)C1=C(C)N(Cc2ccccc2)C(=NCc2ccccc2)N[C@H]1c1ccccc1	-7%	?	-70*	-25%	-4%
O=C(CN1CCN(Cc2ccc(Cl)cc2)C1=O)NCCCN1CCN(c2ccc(F)cc2)CC1	-1%	·	-75*	·	2%
CCC1OC(C(C)C)Cc2[nH][nH]c(=O)c21 (stereo not given)	-1%	1%	0	-6%	·
COc1ccc(CN2CCC3(CC2)c2ccccc2[C@@H](NC(=O)c2ccccc2)[C@@H]3O)cc1O	·	-10%	·	i	·
O=C(c1ccc(OC2CCN(Cc3ccccc3OC(F)F)CC2)cc1)N1CCCC1	14%	·	-31	·	6%
Cc1ccc2[nH]c(C(F)(F)F)cc(=O)c2c1	9%	-23%	-73*	?	-13%
O=C(N[C@@H](Cc1ccccc1)C(=O)OCc1ccccc1)c1nc[nH]c1C(=O)N1CCNCC1	0%	-1%	-84*	-11%	·
Cc1ccc(S(=O)(=O)N2CCN(c3nc(-c4ccccc4)nc4ccccc34)CC2)cc1	·	-15%	·	-10%	·
CCOC(=O)C1CCC(CN(Cc2ccccc2)S(=O)(=O)c2ccc(Cl)cc2)CC1 (stereo not given)	-5%	-8%	-36	-9%	·
CSC(=Nc1ccccc1)N=C(SCc1ccccc1)N(C)C	-9%	?	-101*	?	·
CC(C)(C)c1ccc(Cn2c(=O)cnc3ccccc32)cc1	-1%	-25%	-81*	?	0%
COc1cccc(NC(=O)N2CCC(NC(=O)C(Cc3ccccc3F)NC(C)=O)CC2)c1 (stereo not given)	-3%	-6%	-27	-10%	-6%
COc1ccc(OCC(=O)OC2CCCN(C)C2)cc1 (stereo not given)	3%	-5%	29	i	-4%
CCC1CCCCN1C(=O)CSc1n[nH]c(N)n1 (stereo not given)	-12%	-3%	-17	-2%	·
CCOC(=O)C1CCCN(S(=O)(=O)c2ccccc2)C1 (stereo not given)	6%	·	55	·	-1%
O=C1N2c3ccccc3CCc3cccc(c32)C1(O)C(F)(F)F (stereo not given)	-1%	-27%	-61*	-26%	3%
COc1ccccc1C(=O)COC(=O)CCN=C1NS(=O)(=O)c2ccccc21	4%	-4%	-3	-14%	·
O=C1C(Cc2ccccc2)Nc2ncnc(N3CCCCC3)c2N1Cc1ccc(Br)cc1 (stereo not given)	1%	-25%	-22	-28%	·
O=C(Nc1ccc(Cl)c(S(=O)(=O)N2CCOCC2)c1)c1ccc2c(c1)OCCO2	1%	-13%	-62*	-10%	2%
O=C(c1ccccc1)c1ccccc1NC(=O)C1CCCN1Cc1ccccc1 (stereo not given)	1%	·	-60*	·	-1%
